According to PubChem BioAssay AID1159580 (chemical genetic matrix, 2015):
Where “and” joins values, the source holds several entries; their conditions need not be identical. Equal values may be shown once. Among all 5,500 compounds or so, about 2,000 (36%) were called active. Another 18% or so got no clear call; they are omitted. Cut-off read from the data, not from the text of the source: active = normalized growth mostly below about 0.91 (no sharp cut-off); inconclusive = no clear call, values can overlap the other calls; inactive = mostly above about 0.92. This is one part of the list.

Experiment: chemical genetic growth profiling, strain panel (AID 1159580);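 note: tested at 20 µM; growth read once vehicle control cultures reached saturation at 30 °C; 1 = growth at the plate median or of vehicle wells; lower values mean less growth of the strain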
Details: growth OD

Measured: normalized growth

COc1ccc(Cl)cc1C(=O)NCCc1ccc(S(=O)(=O)NC(=O)NC2CCCCC2)cc1
inactive: S. cerevisiae deletion strains, locus YJR075W, strain HOC1, stronger effect = lower value 0.98 and 0.984 | S. cerevisiae deletion strains, locus YKL009W, strain mrt4, stronger effect = lower value 1.02 | S. cerevisiae deletion strains, locus YKL068W, stronger effect = lower value 1.04 | S. cerevisiae deletion strains, locus YKL085W, strain MDH1 (second series), stronger effect = lower value 0.977 | S. cerevisiae deletion strains, locus YKL085W, strain MDH1, stronger effect = lower value 0.977 | S. cerevisiae deletion strains, locus YKL160W, strain elf1, stronger effect = lower value 1.01 | S. cerevisiae deletion strains, locus YKL190W, strain CNB1, stronger effect = lower value 0.945 | S. cerevisiae deletion strains, locus YKR001C, strain vps1, stronger effect = lower value 0.997 | S. cerevisiae deletion strains, locus YKR026C, strain gcn3, stronger effect = lower value 0.989 | S. cerevisiae deletion strains, locus YKR091W, strain srl3, stronger effect = lower value 0.993 | S. cerevisiae deletion strains, locus YLL001W, strain dnm1, stronger effect = lower value 1.01 | S. cerevisiae deletion strains, locus YLL026W, stronger effect = lower value 0.995 | S. cerevisiae deletion strains, locus YLL041C, strain sdh2, stronger effect = lower value 1 | S. cerevisiae deletion strains, locus YLR027C, strain aat2, stronger effect = lower value 1.01 | S. cerevisiae deletion strains, locus YLR039C, strain RIC1, stronger effect = lower value 0.963 | S. cerevisiae deletion strains, locus YLR058C, strain SHM2, stronger effect = lower value 0.972 | S. cerevisiae deletion strains, locus YLR102C, strain apc9, stronger effect = lower value 0.989 | S. cerevisiae deletion strains, locus YLR113W, strain HOG1, stronger effect = lower value 1.01 | S. cerevisiae deletion strains, locus YLR221C, strain rsa3, stronger effect = lower value 1 | S. cerevisiae deletion strains, locus YLR258W, strain gsy2, stronger effect = lower value 0.982 | S. cerevisiae deletion strains, locus YLR262C, strain YPT6 (second series), stronger effect = lower value 0.999 | S. cerevisiae deletion strains, locus YLR262C, strain YPT6, stronger effect = lower value 0.915 | S. cerevisiae deletion strains, locus YLR268W, strain sec22, stronger effect = lower value 0.966 | S. cerevisiae deletion strains, locus YLR320W, strain mms22, stronger effect = lower value 1 | S. cerevisiae deletion strains, locus YLR330W, strain CHS5, stronger effect = lower value 0.994 | S. cerevisiae deletion strains, locus YLR342W, strain FKS1 (second series), stronger effect = lower value 1.1 | S. cerevisiae deletion strains, locus YLR342W, strain FKS1, stronger effect = lower value 1.01 | S. cerevisiae deletion strains, locus YLR357W, strain rsc2, stronger effect = lower value 0.998 | S. cerevisiae deletion strains, locus YLR370C, strain arc18, stronger effect = lower value 0.998 | S. cerevisiae deletion strains, locus YLR371W, strain rom2, stronger effect = lower value 1.01 | S. cerevisiae deletion strains, locus YLR384C, strain iki3, stronger effect = lower value 1 | S. cerevisiae deletion strains, locus YLR418C, strain cdc73, stronger effect = lower value 0.944 | S. cerevisiae deletion strains, locus YML016C, strain PPZ1, stronger effect = lower value 0.987 | S. cerevisiae deletion strains, locus YML032C, strain rad52, stronger effect = lower value 1.02 | S. cerevisiae deletion strains, locus YML120C, strain ndi1, stronger effect = lower value 1.02 | S. cerevisiae deletion strains, locus YML124C, strain tub3, stronger effect = lower value 1 | S. cerevisiae deletion strains, locus YMR058W, strain fet3, stronger effect = lower value 0.999 | S. cerevisiae deletion strains, locus YMR078C, strain ctf18, stronger effect = lower value 0.998 | S. cerevisiae deletion strains, locus YMR125W, strain sto1, stronger effect = lower value 0.992 | S. cerevisiae deletion strains, locus YMR129W, stronger effect = lower value 1.01 | S. cerevisiae deletion strains, locus YMR205C, strain PFK2, stronger effect = lower value 1 | S. cerevisiae deletion strains, locus YMR223W, strain ubp8, stronger effect = lower value 1.05 | S. cerevisiae deletion strains, locus YMR231W, strain pep5, stronger effect = lower value 1.01 | S. cerevisiae deletion strains, locus YMR263W, strain SAP30, stronger effect = lower value 0.961 and 1 | S. cerevisiae deletion strains, locus YMR307W, strain GAS1, stronger effect = lower value 1.06 and 0.976 | S. cerevisiae deletion strains, locus YNL067W, strain RPL9B, stronger effect = lower value 0.951 | S. cerevisiae deletion strains, locus YNL071W, strain lat1, stronger effect = lower value 1.01 | S. cerevisiae deletion strains, locus YNL128W, strain TEP1, stronger effect = lower value 0.911 | S. cerevisiae deletion strains, locus YNL153C, strain GIM3, stronger effect = lower value 0.943 and 1.04 | S. cerevisiae deletion strains, locus YNL175C, strain NOP13, stronger effect = lower value 1 | S. cerevisiae deletion strains, locus YNL183C, strain NPR1, stronger effect = lower value 0.947 | S. cerevisiae deletion strains, locus YNL197C, strain WHI3, stronger effect = lower value 1.01 | S. cerevisiae deletion strains, locus YNL209W, strain ssb2, stronger effect = lower value 1.01 | S. cerevisiae deletion strains, locus YNL224C, strain SQS1, stronger effect = lower value 1.01 | S. cerevisiae deletion strains, locus YNL233W, strain BNI4, stronger effect = lower value 0.978 | S. cerevisiae deletion strains, locus YNL248C, strain rpa49, stronger effect = lower value 1.01 | S. cerevisiae deletion strains, locus YNL250W, strain rad50, stronger effect = lower value 0.969 | S. cerevisiae deletion strains, locus YNL271C, strain bni1, stronger effect = lower value 0.999 | S. cerevisiae deletion strains, locus YNL298W, strain CLA4, stronger effect = lower value 0.987 | S. cerevisiae deletion strains, locus YNL307C, strain MCK1, stronger effect = lower value 1.03 | S. cerevisiae deletion strains, locus YNL322C, strain KRE1 (second series), stronger effect = lower value 0.999 | S. cerevisiae deletion strains, locus YNL322C, strain KRE1, stronger effect = lower value 0.975 | S. cerevisiae deletion strains, locus YNR049C, strain mso1, stronger effect = lower value 1 | S. cerevisiae deletion strains, locus YNR052C, strain pop2, stronger effect = lower value 1 | S. cerevisiae deletion strains, locus YOL006C, strain TOP1, stronger effect = lower value 0.875 | S. cerevisiae deletion strains, locus YOL012C, strain htz1 1.15 | S. cerevisiae deletion strains, locus YOL147C, strain pex11, stronger effect = lower value 1 | S. cerevisiae deletion strains, locus YOR001W, strain rrp6, stronger effect = lower value 1.01 | S. cerevisiae deletion strains, locus YOR061W, strain CKA2, stronger effect = lower value 0.96 | S. cerevisiae deletion strains, locus YOR069W, strain VPS5, stronger effect = lower value 1 | S. cerevisiae deletion strains, locus YOR070C, strain gyp1, stronger effect = lower value 0.995 | S. cerevisiae deletion strains, locus YOR080W, strain dia2, stronger effect = lower value 0.987 | S. cerevisiae deletion strains, locus YOR083W, strain WHI5 (second series), stronger effect = lower value 1.07 | S. cerevisiae deletion strains, locus YOR083W, strain WHI5, stronger effect = lower value 1.01 | S. cerevisiae deletion strains, locus YOR106W, strain vam3, stronger effect = lower value 1.01 | S. cerevisiae deletion strains, locus YOR136W, strain idh2, stronger effect = lower value 0.996 | S. cerevisiae deletion strains, locus YOR144C, strain elg1, stronger effect = lower value 0.999 | S. cerevisiae deletion strains, locus YOR184W, strain ser1, stronger effect = lower value 1.06 | S. cerevisiae deletion strains, locus YOR231W, strain MKK1, stronger effect = lower value 0.994 | S. cerevisiae deletion strains, locus YOR265W, strain rbl2, stronger effect = lower value 1 | S. cerevisiae deletion strains, locus YOR270C, strain vph1, stronger effect = lower value 0.998 | S. cerevisiae deletion strains, locus YOR290C, strain snf2, stronger effect = lower value 0.938 | S. cerevisiae deletion strains, locus YOR316C, strain cot1, stronger effect = lower value 0.994 | S. cerevisiae deletion strains, locus YPL051W, strain arl3, stronger effect = lower value 1.01 | S. cerevisiae deletion strains, locus YPL055C, strain LGE1, stronger effect = lower value 0.877 | S. cerevisiae deletion strains, locus YPL078C, strain atp4, stronger effect = lower value 1.01 | S. cerevisiae deletion strains, locus YPL106C, strain sse1, stronger effect = lower value 1.02 | S. cerevisiae deletion strains, locus YPL240C, strain hsp82, stronger effect = lower value 1 | S. cerevisiae deletion strains, locus YPL241C, strain CIN2, stronger effect = lower value 0.972 and 1.01 | S. cerevisiae deletion strains, locus YPL256C, strain CLN2, stronger effect = lower value 1.01 | S. cerevisiae deletion strains, locus YPR119W, strain clb2, stronger effect = lower value 0.986 | S. cerevisiae deletion strains, locus YPR141C, strain kar3, stronger effect = lower value 0.976 | S. cerevisiae deletion strains, locus YPR163C, strain tif3, stronger effect = lower value 1 | S. cerevisiae deletion strains, locus YPR167C, strain met16, stronger effect = lower value 0.993 | S. cerevisiae deletion strains, strain wtn01, stronger effect = lower value 0.98 | S. cerevisiae strains, strain wild type, stronger effect = lower value 0.97
